This passage reports Inhibition results from ChEMBL document CHEMBL1157539, “Thousands of chemical starting points for antimalarial lead identification” (Nature, 2010).

Molecules are shown by their SMILES.

The subject of the experiment is Plasmodium falciparum. Kind of experiment: GSK_TCMDC: Inhibition of Plasmodium falciparum 3D7 in whole red blood cells, using parasite LDH activity as an index of growth. Test compounds present at 2uM. It is filed as functional.
For the molecule `C=CCOC(=O)N1CCC(CNCc2cccc(-c3ccc(-c4nc5cccc(C)c5[nH]4)cc3)c2)C1.O=C(O)C(F)(F)F` (centres undefined), the Inhibition is 100%. `COCCNCc1cccc(-c2ccc3c(Nc4ccc(Oc5cccnc5)cc4)ccnc3c2)c1` yielded an Inhibition of 100%. As for `CC(CN(C)C)C(=O)Nc1cccc(-c2ccc(-c3nc4ccccc4[nH]3)cc2)c1` (centres undefined), the figure is 98%; as for `Cc1[nH]c(C)c(-c2ccc(OCCCCSc3ccncc3)cc2)c(=O)c1Br`, 97%; as for `CC(C)N1CCN(C(=O)c2ccc(CN(C)CCCN3CCN(c4cccc(Cl)c4Cl)CC3)s2)CC1.Cl`, 94%. For the molecule `COc1ccc(Nc2nc(C)cc(NCc3ccc(-c4c(C)noc4C)cc3)n2)cc1`, the Inhibition is reported as 99%. Regarding `Cc1cc(Nc2cc(Cl)cc(Cl)c2)nc(N)n1`, the Inhibition turned out to be 94%. Molecule `O=C(Nc1cc2cc(-c3ccc(CN4CCCCC4)cc3)ccc2n2cnnc12)NC1CCCC1` displayed an Inhibition of 100%.

Turning to `CCc1ccc(NC(=O)c2ccc(CN3CCCN(Cc4cccc(O)c4)CC3)cc2)cc1.O=C(O)C(F)(F)F`, the Inhibition stood at 100%.

In turn, `Clc1cc2c(Nc3ccc(Oc4ccccc4)cc3)ccnc2cc1-c1ccc(CNCCN2CCOCC2)o1` displayed an Inhibition of 100%. Consider `Brc1ccc(Nc2nc(NCC3CCCO3)c3ccccc3n2)cc1` (centres undefined), for which the Inhibition came out at 100%. The molecule `Cc1cc(C)cc(CC(=O)N2CCC(n3c(C)nc4ccc(C)cc43)CC2)c1` came in with an Inhibition of 100%.

`Br.CC1(C)NC(N)=NC(=N)N1OCCCOc1ccccc1N` registered an Inhibition of 93%. In turn, `COc1cc2c(cc1OCCN1CCC(N)CC1)N(C(=O)/C=C/c1ccccc1Cl)CC2.Cl` yielded an Inhibition of 91%.

Usually Inhibition stands for how much of the control response was suppressed.
